Reference: the supplement of paper PMC10849652
Targets with a hit are over-represented here; the source holds about 7,900 in all. About 0.6% of all pairs of compound and target were hits.

Legend:
Assay in all cases: log2 fold change, soluble protein after heating vs DMSO (PISA); higher = thermal stabilisation; K562 cells, 10 uM, 30 min; active = over 0.2 and 3.5 SD of the protein, either way, in both replicates (recomputed)
[1] = compound: COC1=CC=C(C=C1)CN2C=CC3=C2C=C(C=C3)C(=O)NO
In short: (§1)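 K562 cells at 2×10^6 cells/mL were exposed to 10 μM compound for 30 min, then aliquots were heated for 3 min across 48°C-58°C, pooled, and extracted in PBS containing 0.5% NP-40 at 4°C. The supernatant after 21,000xg for 90 min was taken as soluble protein and measured by TMTpro 16plex LC-MS/MS with channel sums equalised. Thermal stability is reported relative to control samples, with values from duplicates. Fold changes are given on a log2 scale.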

filanesib = compound: CON(C)C(=O)N1N=C(c2cc(F)ccc2F)S[C@@]1(CCCN)c1ccccc1 [filanesib]
In short: as §1

zotarolimus = compound: CO[C@H]1C[C@@H]2CC[C@@H](C)[C@@](O)(O2)C(=O)C(=O)N2CCCC[C@H]2C(=O)O[C@H]([C@H](C)C[C@@H]2CC[C@H](n3cnnn3)[C@H](OC)C2)CC(=O)[C@H](C)/C=C(\C)[C@@H](O)[C@@H](OC)C(=O)[C@H](C)C[C@H](C)/C=C/C=C/C=C/1C [zotarolimus]
In short: as §1

idasanutlin = compound: COc1cc(C(=O)O)ccc1NC(=O)[C@@H]1N[C@@H](CC(C)(C)C)[C@](C#N)(c2ccc(Cl)cc2F)[C@H]1c1cccc(Cl)c1F [idasanutlin]
In short: as §1

alisertib = compound: COc1cc(Nc2ncc3c(n2)-c2ccc(Cl)cc2C(c2c(F)cccc2OC)=NC3)ccc1C(=O)O [alisertib]
In short: as §1

[2] = compound: COc1cc2nc(-c3cc(F)ccc3O)nc(N[C@@H]3CNC[C@H]3C(C)(C)O)c2cc1OC
In short: as §1

gefitinib = compound: COc1cc2ncnc(Nc3ccc(F)c(Cl)c3)c2cc1OCCCN1CCOCC1 [gefitinib]
In short: as §1

[3] = compound: COc1cccc2cc(-c3nc([C@H]4CC[C@H](C(=O)O)CC4)n4ncnc(N)c34)[nH]c12
In short: as §1

lapatinib = compound: CS(=O)(=O)CCNCc1ccc(-c2ccc3ncnc(Nc4ccc(OCc5cccc(F)c5)c(Cl)c4)c3c2)o1 [lapatinib]
In short: as §1

pictilisib = compound: CS(=O)(=O)N1CCN(Cc2cc3nc(-c4cccc5[nH]ncc45)nc(N4CCOCC4)c3s2)CC1 [pictilisib]
In short: as §1

Measured: log2 fold change

MT-ATP6 (UniProt P00846)
inactive: [1] -0.018 | filanesib -0.036 | zotarolimus -0.022 | idasanutlin -0.084 | alisertib -0.05 | [2] 0.133 | gefitinib 0.05 | [3] 0.055 | lapatinib -0.105 | pictilisib 0.208

NIPSNAP2 (UniProt O75323)
inactive: [1] 0.074 | filanesib -0.065 | zotarolimus 0.008 | idasanutlin -0.022 | alisertib 0.003 | [2] 0.007 | gefitinib 0.045 | [3] -0.038 | pictilisib 0.079
active: lapatinib 0.224

NQO1 (UniProt P15559)
Chain of UniProt P15559 (P15559 whole entry, looked up): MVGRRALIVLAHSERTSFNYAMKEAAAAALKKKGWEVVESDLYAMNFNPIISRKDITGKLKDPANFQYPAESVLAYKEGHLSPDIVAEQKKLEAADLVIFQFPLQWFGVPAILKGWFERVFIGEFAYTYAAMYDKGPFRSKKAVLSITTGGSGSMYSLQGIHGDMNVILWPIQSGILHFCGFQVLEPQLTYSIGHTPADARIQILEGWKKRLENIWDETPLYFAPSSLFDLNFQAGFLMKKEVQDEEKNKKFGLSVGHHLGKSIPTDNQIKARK
inactive: [1] 0.062 | filanesib -0.053 | zotarolimus 0.069 | idasanutlin -0.085 | alisertib -0.094 | [2] 0.011 | gefitinib -0.006 | [3] 0.001 | lapatinib -0.017 | pictilisib -0.006

NFATC2IP (UniProt Q8NCF5)
Chain of UniProt Q8NCF5 (Q8NCF5 whole entry, looked up): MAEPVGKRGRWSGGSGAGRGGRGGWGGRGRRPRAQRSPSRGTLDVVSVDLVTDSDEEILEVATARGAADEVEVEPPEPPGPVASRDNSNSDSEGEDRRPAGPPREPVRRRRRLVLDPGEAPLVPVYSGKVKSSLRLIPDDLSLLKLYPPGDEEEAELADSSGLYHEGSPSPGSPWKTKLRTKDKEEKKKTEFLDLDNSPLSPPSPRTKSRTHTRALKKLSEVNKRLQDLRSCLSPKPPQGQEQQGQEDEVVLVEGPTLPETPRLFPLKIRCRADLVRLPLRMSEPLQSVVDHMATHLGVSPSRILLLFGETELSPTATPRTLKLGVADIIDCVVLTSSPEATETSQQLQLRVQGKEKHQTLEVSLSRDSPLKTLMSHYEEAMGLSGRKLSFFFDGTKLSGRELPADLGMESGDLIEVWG
inactive: [1] -0.008 | filanesib -0.015 | zotarolimus -0.021 | idasanutlin -0.141 | alisertib 0.01 | [2] 0.026 | gefitinib 0 | [3] 0.056 | lapatinib 0.029 | pictilisib 0.098

OAT (UniProt P04181)
inactive: [1] -0.028 | filanesib -0.183 | zotarolimus 0.03 | idasanutlin -0.054 | alisertib -0.025 | [2] -0.095 | gefitinib 0.011 | [3] 0.004 | lapatinib -0.076 | pictilisib 0.12

NDUFB8 (UniProt O95169)
inactive: [1] -0.042 | filanesib 0.004 | zotarolimus -0.005 | idasanutlin 0.069 | alisertib -0.04 | [2] -0.141 | gefitinib -0.023 | [3] 0.06 | lapatinib -0.036 | pictilisib -0.034

MYH10 isoform 3 (UniProt P35580)
inactive: [1] 0.092 | filanesib -0.116 | zotarolimus 0.011 | idasanutlin -0.065 | alisertib -0.025 | [2] 0.036 | gefitinib -0.005 | [3] -0.007 | lapatinib -0.006 | pictilisib -0.033

MSH3 (UniProt P20585)
inactive: [1] -0.074 | filanesib 0.005 | zotarolimus 0.036 | idasanutlin -0.004 | alisertib 0.008 | [2] 0.093 | gefitinib 0.005 | [3] 0 | lapatinib 0.042 | pictilisib -0.006

MSL1 (UniProt Q68DK7)
inactive: [1] -0.163 | filanesib -0.013 | idasanutlin -0.113 | alisertib -0.081 | [2] 0.275 | gefitinib 0.04 | [3] -0.012 | lapatinib -0.117 | pictilisib 0.197

PAFAH2 (UniProt Q99487)
inactive: [1] -0.025 | filanesib -0.089 | zotarolimus 0.012 | idasanutlin 0.153 | [2] 0.043 | lapatinib -0.037

P4HA2 (UniProt O15460)
inactive: [1] -0.109 | filanesib 0.078 | zotarolimus 0.026 | alisertib 0.011 | [2] -0.139 | gefitinib 0.006 | [3] -0.11 | lapatinib 0.075 | pictilisib -0.003

MINK1 (UniProt Q8N4C8)
inactive: [1] -0.054 | filanesib -0.003 | zotarolimus 0.014 | idasanutlin 0.013 | alisertib -0.042 | [2] -0.064 | [3] 0.024 | lapatinib 0.024 | pictilisib -0.019

MRPS26 (UniProt Q9BYN8)
inactive: [1] -0.039 | filanesib 0.09 | zotarolimus 0.04 | idasanutlin -0.145 | alisertib -0.078 | [2] 0.041 | [3] 0.072 | lapatinib 0.074 | pictilisib -0.155

NUP205 (UniProt Q92621)
inactive: [1] 0.015 | filanesib 0.01 | zotarolimus 0.009 | idasanutlin -0.08 | alisertib -0.014 | [2] 0.058 | gefitinib -0.011 | [3] -0.008 | lapatinib -0.03 | pictilisib -0.01

MON2 isoform 5 (UniProt Q7Z3U7)
Chain of UniProt Q7Z3U7 (Q7Z3U7 whole entry, looked up): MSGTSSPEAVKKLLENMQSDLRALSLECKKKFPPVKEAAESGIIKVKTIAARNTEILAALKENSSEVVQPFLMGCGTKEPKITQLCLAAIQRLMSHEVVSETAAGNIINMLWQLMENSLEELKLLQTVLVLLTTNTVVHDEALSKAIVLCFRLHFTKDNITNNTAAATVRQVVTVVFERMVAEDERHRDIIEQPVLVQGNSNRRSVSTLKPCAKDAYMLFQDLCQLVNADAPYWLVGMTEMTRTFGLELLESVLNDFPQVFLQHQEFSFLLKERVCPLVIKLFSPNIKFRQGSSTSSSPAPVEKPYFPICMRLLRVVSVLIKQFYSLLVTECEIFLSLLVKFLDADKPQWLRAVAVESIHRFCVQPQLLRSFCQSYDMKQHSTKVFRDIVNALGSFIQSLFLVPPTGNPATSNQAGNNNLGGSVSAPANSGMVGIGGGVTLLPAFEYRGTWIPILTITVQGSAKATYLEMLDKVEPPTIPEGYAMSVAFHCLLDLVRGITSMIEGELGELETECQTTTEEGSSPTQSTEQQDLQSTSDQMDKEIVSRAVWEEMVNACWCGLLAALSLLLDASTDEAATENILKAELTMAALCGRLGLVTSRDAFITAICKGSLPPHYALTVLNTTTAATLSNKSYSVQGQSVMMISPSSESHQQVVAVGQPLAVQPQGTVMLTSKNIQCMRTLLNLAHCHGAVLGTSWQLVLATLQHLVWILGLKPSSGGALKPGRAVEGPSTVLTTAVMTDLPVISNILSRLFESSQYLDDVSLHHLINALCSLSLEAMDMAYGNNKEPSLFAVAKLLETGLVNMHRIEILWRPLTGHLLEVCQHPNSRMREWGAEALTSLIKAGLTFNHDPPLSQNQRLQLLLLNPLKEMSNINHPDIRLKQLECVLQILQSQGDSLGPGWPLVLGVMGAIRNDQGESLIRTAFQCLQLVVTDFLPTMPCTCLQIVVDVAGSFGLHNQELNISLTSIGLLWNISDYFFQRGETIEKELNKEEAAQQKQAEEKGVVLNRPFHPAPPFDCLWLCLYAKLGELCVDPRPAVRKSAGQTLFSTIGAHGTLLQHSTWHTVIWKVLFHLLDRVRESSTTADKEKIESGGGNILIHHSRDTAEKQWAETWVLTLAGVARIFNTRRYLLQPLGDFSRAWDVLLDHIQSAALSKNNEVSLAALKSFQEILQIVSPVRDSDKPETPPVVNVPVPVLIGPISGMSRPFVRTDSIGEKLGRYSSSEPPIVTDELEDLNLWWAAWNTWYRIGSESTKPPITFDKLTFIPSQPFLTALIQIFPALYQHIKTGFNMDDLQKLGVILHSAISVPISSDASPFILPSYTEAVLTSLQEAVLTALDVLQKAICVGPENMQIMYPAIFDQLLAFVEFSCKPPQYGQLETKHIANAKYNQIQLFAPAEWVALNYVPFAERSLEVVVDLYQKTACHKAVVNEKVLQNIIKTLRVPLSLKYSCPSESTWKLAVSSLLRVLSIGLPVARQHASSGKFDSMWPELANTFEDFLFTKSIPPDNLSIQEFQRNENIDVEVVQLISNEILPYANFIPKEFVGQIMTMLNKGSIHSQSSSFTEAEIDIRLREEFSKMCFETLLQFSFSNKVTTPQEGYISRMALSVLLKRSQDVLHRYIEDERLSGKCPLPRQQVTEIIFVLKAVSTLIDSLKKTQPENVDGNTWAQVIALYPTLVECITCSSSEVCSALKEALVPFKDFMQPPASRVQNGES
inactive: [1] -0.003 | filanesib -0.017 | zotarolimus 0.101 | idasanutlin -0.147 | alisertib 0.046 | [2] 0.091 | gefitinib 0.039 | [3] -0.004 | lapatinib 0.036 | pictilisib 0.048

NCOR1 (UniProt O75376)
inactive: [1] -0.07 | filanesib 0.078 | zotarolimus 0.069 | idasanutlin 0.004 | alisertib -0.086 | [2] 0.128 | gefitinib -0.018 | [3] 0.064 | lapatinib -0.119 | pictilisib 0.135

NCL (UniProt P19338)
inactive: [1] -0.091 | filanesib 0.454 | zotarolimus 0.026 | idasanutlin 0.274 | alisertib -0.16 | [2] -0.099 | gefitinib -0.022 | [3] -0.217 | lapatinib 0.159 | pictilisib -0.085

OXR1 (UniProt Q8N573)
inactive: [1] -0.018 | filanesib -0.078 | zotarolimus 0.009 | idasanutlin -0.014 | alisertib -0.059 | [2] 0.034 | gefitinib 0.003 | [3] 0.018 | lapatinib 0.011 | pictilisib 0.164

MTFR1L (UniProt Q9H019)
Chain of UniProt Q9H019 (Q9H019 whole entry, looked up): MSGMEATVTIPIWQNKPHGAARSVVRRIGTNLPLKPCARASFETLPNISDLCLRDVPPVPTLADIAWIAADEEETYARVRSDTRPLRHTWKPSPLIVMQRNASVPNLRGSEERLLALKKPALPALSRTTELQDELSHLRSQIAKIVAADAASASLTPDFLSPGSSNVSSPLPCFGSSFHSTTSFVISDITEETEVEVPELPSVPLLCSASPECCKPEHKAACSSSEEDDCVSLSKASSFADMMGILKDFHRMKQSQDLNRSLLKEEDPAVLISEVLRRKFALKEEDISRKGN
inactive: [1] 0.036 | filanesib -0.09 | zotarolimus 0.037 | idasanutlin -0.04 | [2] -0.111 | gefitinib 0.083 | lapatinib 0.044 | pictilisib 0.011

OXSM (UniProt Q9NWU1)
inactive: [1] 0.033 | filanesib -0.014 | zotarolimus -0.005 | idasanutlin 0.039 | alisertib -0.131 | [2] -0.041 | gefitinib -0.001 | [3] 0.025 | lapatinib 0.007 | pictilisib 0.057

MOV10 (UniProt Q9HCE1)
inactive: [1] -0.048 | filanesib 0.155 | zotarolimus -0.005 | idasanutlin 0.071 | alisertib -0.073 | [2] -0.021 | gefitinib 0.002 | [3] -0.1 | lapatinib 0.073 | pictilisib -0.048

NA, A0A2R8Y3M9
inactive: [1] -0.086 | filanesib 0.079 | zotarolimus -0.419 | idasanutlin 0.279 | [2] -0.123 | gefitinib -0.168 | lapatinib -0.037 | pictilisib -0.35

NOP2 isoform 4 (UniProt P46087)
inactive: [1] -0.053 | filanesib 0.651 | zotarolimus 0.118 | idasanutlin 0.419 | alisertib -0.065 | [2] 0.375 | gefitinib -0.065 | [3] -0.118 | lapatinib 0.456 | pictilisib -0.039

NTMT1 (UniProt Q9BV86)
Chain of UniProt Q9BV86 (Q9BV86 whole entry, looked up): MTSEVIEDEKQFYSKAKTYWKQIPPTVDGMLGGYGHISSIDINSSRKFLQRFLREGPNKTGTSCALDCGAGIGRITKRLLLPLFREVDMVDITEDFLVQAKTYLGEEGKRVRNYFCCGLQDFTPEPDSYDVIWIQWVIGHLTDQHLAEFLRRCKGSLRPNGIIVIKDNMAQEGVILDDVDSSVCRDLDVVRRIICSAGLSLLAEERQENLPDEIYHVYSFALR
active: [1] -0.455
inactive: filanesib -0.055 | zotarolimus 0.091 | idasanutlin -0.121 | alisertib -0.043 | [2] 0.085 | gefitinib 0.062 | [3] -0.027 | lapatinib -0.001 | pictilisib 0.092

NHLRC2 (UniProt Q8NBF2)
inactive: [1] -0.084 | filanesib -0.062 | zotarolimus -0.001 | idasanutlin -0.061 | alisertib 0.1 | [2] 0.061 | gefitinib -0.011 | [3] 0.123 | lapatinib -0.057 | pictilisib 0.062

NOL7 (UniProt Q9UMY1)
inactive: [1] -0.089 | filanesib 0.524 | zotarolimus -0.024 | idasanutlin 0.157 | alisertib -0.119 | [2] -0.086 | gefitinib -0.006 | [3] -0.142 | lapatinib 0.169 | pictilisib -0.095

OPHN1 (UniProt O60890)
inactive: [1] -0.261 | filanesib -0.004 | zotarolimus -0.049 | idasanutlin -0.015 | alisertib -0.036 | gefitinib -0.002 | [3] 0.04 | pictilisib 0.242

MORF4L2 (UniProt Q15014)
inactive: [1] -0.149 | filanesib 0.146 | zotarolimus -0.044 | idasanutlin 0.045 | alisertib -0.066 | [2] -0.085 | gefitinib -0.048 | [3] -0.074 | lapatinib 0.03 | pictilisib -0.063

NME1 isoform 2 (UniProt P15531)
Chain of UniProt P15531 (P15531 whole entry, looked up): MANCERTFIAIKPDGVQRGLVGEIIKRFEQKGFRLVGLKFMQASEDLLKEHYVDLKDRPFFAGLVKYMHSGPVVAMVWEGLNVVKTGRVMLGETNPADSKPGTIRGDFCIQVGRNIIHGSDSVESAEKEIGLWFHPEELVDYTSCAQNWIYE
active: pictilisib 0.666
inactive: [1] 0.017 | filanesib 0.007 | zotarolimus 0.001 | idasanutlin 0.022 | alisertib 0.062 | [2] 0.021 | gefitinib -0.063 | [3] 0.141 | lapatinib -0.009

NISCH (UniProt Q9Y2I1)
Chain of UniProt Q9Y2I1 (Q9Y2I1 whole entry, looked up): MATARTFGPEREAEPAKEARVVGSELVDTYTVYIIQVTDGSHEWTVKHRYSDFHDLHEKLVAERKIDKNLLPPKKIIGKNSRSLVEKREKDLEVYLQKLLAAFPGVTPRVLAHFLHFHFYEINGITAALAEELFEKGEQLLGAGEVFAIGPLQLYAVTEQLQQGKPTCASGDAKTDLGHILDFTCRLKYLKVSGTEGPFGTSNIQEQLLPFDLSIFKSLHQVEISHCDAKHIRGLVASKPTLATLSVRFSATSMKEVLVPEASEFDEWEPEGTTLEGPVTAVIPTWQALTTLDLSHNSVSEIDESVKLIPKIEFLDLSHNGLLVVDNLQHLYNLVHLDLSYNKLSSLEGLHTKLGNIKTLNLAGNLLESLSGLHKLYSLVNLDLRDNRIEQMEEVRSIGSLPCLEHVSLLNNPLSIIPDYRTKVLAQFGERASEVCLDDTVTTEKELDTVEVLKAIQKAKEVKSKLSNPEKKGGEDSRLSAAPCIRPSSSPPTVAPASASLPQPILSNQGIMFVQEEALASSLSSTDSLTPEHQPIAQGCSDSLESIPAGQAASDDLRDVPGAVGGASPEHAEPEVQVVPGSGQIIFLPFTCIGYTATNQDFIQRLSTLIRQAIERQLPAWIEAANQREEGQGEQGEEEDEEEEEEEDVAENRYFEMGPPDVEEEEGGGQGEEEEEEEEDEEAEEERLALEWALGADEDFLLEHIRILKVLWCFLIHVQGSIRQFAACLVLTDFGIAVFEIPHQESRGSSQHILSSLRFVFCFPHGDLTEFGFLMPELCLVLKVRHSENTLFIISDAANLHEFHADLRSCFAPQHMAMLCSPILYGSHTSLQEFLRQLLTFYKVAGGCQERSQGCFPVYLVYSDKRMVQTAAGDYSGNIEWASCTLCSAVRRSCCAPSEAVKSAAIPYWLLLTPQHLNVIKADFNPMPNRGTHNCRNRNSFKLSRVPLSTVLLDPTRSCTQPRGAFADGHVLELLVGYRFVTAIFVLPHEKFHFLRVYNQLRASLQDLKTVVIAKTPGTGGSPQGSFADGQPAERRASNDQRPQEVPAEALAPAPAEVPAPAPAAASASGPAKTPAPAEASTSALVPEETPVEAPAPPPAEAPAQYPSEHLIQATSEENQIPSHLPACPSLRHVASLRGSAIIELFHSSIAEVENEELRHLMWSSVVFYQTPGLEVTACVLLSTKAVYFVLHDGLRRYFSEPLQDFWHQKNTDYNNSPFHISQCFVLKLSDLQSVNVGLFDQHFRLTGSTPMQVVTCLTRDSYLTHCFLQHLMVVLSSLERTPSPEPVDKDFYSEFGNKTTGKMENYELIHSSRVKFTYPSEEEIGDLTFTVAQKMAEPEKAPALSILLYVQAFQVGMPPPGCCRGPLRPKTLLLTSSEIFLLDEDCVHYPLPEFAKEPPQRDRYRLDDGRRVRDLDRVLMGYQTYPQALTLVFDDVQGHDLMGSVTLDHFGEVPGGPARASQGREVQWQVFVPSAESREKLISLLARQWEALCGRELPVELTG
inactive: [1] -0.008 | filanesib -0.029 | zotarolimus -0.022 | idasanutlin -0.015 | alisertib 0.023 | [2] -0.119 | gefitinib -0.014 | [3] 0.106 | lapatinib 0.041 | pictilisib -0.061

MNAT1 (UniProt P51948)
Chain of UniProt P51948 (P51948 whole entry, looked up): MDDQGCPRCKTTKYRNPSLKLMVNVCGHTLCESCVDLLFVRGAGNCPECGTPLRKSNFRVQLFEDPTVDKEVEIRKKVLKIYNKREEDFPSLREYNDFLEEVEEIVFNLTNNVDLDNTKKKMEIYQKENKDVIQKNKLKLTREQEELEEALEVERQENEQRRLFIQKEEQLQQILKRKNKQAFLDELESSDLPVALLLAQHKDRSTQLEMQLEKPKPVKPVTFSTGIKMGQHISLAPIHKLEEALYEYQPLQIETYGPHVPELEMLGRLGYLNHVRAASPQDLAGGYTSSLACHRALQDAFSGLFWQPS
inactive: [1] -0.025 | filanesib 0.073 | zotarolimus 0.011 | idasanutlin 0.021 | alisertib -0.047 | [2] -0.04 | gefitinib -0.039 | [3] 0.036 | lapatinib 0.009 | pictilisib -0.016
